# Laboratory results reported in PubChem BioAssay (NCATS).
# Several values for one entry are separate records, joined by “and”; a condition that tells them apart may be missing. Equal entries are not always repeated. Results filed as inconclusive are left out. Activity calls are given as the source filed them. Unless noted, the call rests on the fitted dose curve; in most records, active means well fitted curve in the direction sought with a large enough effect; inconclusive means small, poorly fitted or top-dose-only effect, or another doubt; inactive means no such curve, though single readings can be large; an effect the other way counts as inactive or inconclusive. Where a SMILES comes first, the peptide text is derived from it. The star is where a group is joined. AFC = O=c1cc(C(F)(F)F)c2ccc(N*)cc2o1
# What was measured:
# [1] = target: Calcium and integrin-binding protein 1 (Homo sapiens) (UniProt Q99828); experiment: Primary qHTS for Identification of Calcium Integrin Binding Protein 1 (CIB1) Competitor (AID 1508620);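 further: GST tagged CIB1 binding a fluorescein labelled alphaIIb integrin peptide tracer; top concentration of the series differs between compounds; on the % scale 0 is the no-effect control and ±100 the full control effect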
# Summary of the method: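 CIB1-GST (1 uM final) and compound incubated 15 min at room temperature before adding FITC-alphaIIb peptide tracer (100 nM final). Competition for binding read by fluorescence polarization (ex 480, em 540) after another 15 min at room temperature.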
# [2] = Primary qHTS for inhibitors of nuclear receptor binding SET domain protein 2 (NSD2) in an isogenic RCH-ACV NSD2 p.E1099K mutant (9B) (AID 1645876); further: nearly all actives have a fitted effect of over 70% in size; further: potency means the concentration at half of the fitted maximal effect; on activity change, negative = viability loss: on the % scale 0 is the no-effect control and ±100 the full control effect
# [3] = Primary qHTS for inhibitors of nuclear receptor binding SET domain protein 2 (NSD2) in an RCH-ACV wild type WT cells (2C) (AID 1645877); further: nearly all actives have a fitted effect of over 70% in size; further: potency means the concentration at half of the fitted maximal effect; on activity change, negative = cell killing: on the % scale 0 is the no-effect control and ±100 the full control effect
# [4] = target: Catechol O-methyltransferase (Homo sapiens) (UniProt P21964); experiment: Confirmatory Screen for Target Class Profiling of Small Molecule Inhibitors of Methyltransferases (AID 1745852; calls by dose curve; further: potency means the concentration at half of the fitted maximal effect; on activity change, negative = inhibition: on the % scale 0 is the no-effect control and ±100 the full control effect); settings: MTase-Glo luminescence, SAH detection, recombinant enzyme; measured here: COMT max response; stronger effect = lower value
# [5] = target: Guanidinoacetate N-methyltransferase (Homo sapiens) (UniProt Q14353); experiment: as above; settings: activity change, negative = inhibition: at 57.3 µM (top of the series) unless noted
# [6] = target: Nicotinamide N-methyltransferase (Homo sapiens) (UniProt P40261); experiment: as above; settings: MTase-Glo luminescence, SAH detection, recombinant enzyme; measured here: NNMT max response; stronger effect = lower value
# [7] = target: Phenylethanolamine N-methyltransferase (Homo sapiens) (UniProt P11086); experiment: as above; settings: MTase-Glo luminescence, SAH detection, recombinant enzyme; measured here: PNMT max response; stronger effect = lower value
# [8] = NCATS anti-infectives library activity on the primary C. elegans qHTS viability assay (AID 1745855; calls by dose curve; further: potency means the concentration at half of the fitted maximal effect)
# Summary of the method: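 Viability is taken from GFP fluorescence of PE254-GFP-FLuc C. elegans imaged by laser cytometry over 7 days. Ten L1 worms per well grow at 21 °C on TOP10 E. coli capsules with titrated compound; levamisole marks toxicity.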
# [9] = target: Cytochrome P450 2C9 (Homo sapiens) (UniProt P11712); experiment: Cytochrome P450 family 2 subfamily C member 9 (CYP2C9) small molecule antagonists: luciferase biochemical (cell-free) qHTS assay (AID 1645842; active means well fitted curve in the direction sought with a large enough effect in the repeat runs; an effect the other way counts as inactive or inconclusive; further: nearly all actives have a fitted effect of over 55% in size; further: potency means the concentration at half of the fitted maximal effect)
# Summary of the method: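 Luminescence, after 20 min with luciferin detection reagent, reflected CYP2C9 turnover during a 1 h NADPH-driven reaction at 37C. Enzyme-substrate mix contained 0.4% bovine serum albumin and was preincubated with compound 10 min at room temperature.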
# [10] = target: N-terminal Xaa-Pro-Lys N-methyltransferase 1 (Homo sapiens) (UniProt Q9BV86); experiment: Confirmatory qHTS for Inhibitors of N-terminal methyltransferase 1 (NTMT1): MTaseGlo Assay (AID 1645874);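 further: luminescence from SAH made as NTMT1 methylates SPKRIA peptide using SAM; 0% = DMSO control and -100% = no-enzyme control; nearly all actives have a fitted effect of over 65% in size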
# Summary of the method: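 Preincubation of NTMT1 (125 nM) plus SAM (100 uM) with test compounds lasted 15 min; methylation of 1 uM SPKRIA then proceeded 30 min in the dark at room temperature. Luciferase signal reported SAH produced.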
# [11] = target: Cytochrome P450 2D6 (Homo sapiens) (UniProt P10635); experiment: Cytochrome P450 family 2 subfamily D member 6 (CYP2D6) small molecule antagonists: luciferase biochemical (cell-free) qHTS assay (AID 1645840; active means well fitted curve in the direction sought with a large enough effect in the repeat runs; an effect the other way counts as inactive or inconclusive; further: potency means the concentration at half of the fitted maximal effect; nearly all actives have a fitted effect of over 55% in size)
# Summary of the method: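 P450-Glo luminescent screen: recombinant CYP2D6 enzyme–proluciferin substrate mix preincubated with compound 10 min at room temperature, then NADPH regeneration added for 1 h at room temperature. Detection reagent added for 20 min; luciferin light read as relative luminescence units.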
# [12] = target: Cytochrome P450 3A4 (Homo sapiens) (UniProt P08684); experiment: Cytochrome P450 family 3 subfamily A member 4 (CYP3A4) small molecule antagonists: luciferase qHTS assay (AID 1645841; active means well fitted curve in the direction sought with a large enough effect in the repeat runs; an effect the other way counts as inactive or inconclusive; further: nearly all actives have a fitted effect of over 45% in size)
# Summary of the method: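 Luminescent CYP3A4 activity readout: compounds plus enzyme-substrate mix 10 min at room temperature, reaction started with NADPH regenerating system for 1 h, stopped with detection reagent, read after 20 min. Ketoconazole served as control.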
# Chain of Calcium and integrin-binding protein 1 (Homo sapiens) (Q99828 whole entry, looked up): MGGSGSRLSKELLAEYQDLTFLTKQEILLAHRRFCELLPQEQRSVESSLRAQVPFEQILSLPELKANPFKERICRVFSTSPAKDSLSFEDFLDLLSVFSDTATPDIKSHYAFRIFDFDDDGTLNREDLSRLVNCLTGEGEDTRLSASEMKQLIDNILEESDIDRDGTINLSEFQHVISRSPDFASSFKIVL
# Chain of Phenylethanolamine N-methyltransferase (Homo sapiens) (P11086 whole entry, looked up): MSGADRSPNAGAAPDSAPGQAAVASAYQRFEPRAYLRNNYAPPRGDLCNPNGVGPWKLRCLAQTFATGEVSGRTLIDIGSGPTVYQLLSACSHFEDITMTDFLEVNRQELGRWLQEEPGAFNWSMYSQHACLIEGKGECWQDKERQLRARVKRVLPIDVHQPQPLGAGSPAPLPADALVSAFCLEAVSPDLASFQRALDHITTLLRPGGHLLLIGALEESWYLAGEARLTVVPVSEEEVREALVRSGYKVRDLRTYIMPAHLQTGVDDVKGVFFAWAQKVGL
# Chain of Catechol O-methyltransferase (Homo sapiens) (P21964 whole entry, looked up): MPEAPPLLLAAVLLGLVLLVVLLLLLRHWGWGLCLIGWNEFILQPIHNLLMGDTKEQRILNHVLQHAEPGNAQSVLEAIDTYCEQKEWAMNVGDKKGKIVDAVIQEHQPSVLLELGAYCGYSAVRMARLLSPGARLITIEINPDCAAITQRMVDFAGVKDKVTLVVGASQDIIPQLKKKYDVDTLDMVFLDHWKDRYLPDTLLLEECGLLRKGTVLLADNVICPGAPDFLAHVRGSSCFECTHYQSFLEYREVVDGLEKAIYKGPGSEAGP
# Chain of Nicotinamide N-methyltransferase (Homo sapiens) (P40261 whole entry, looked up): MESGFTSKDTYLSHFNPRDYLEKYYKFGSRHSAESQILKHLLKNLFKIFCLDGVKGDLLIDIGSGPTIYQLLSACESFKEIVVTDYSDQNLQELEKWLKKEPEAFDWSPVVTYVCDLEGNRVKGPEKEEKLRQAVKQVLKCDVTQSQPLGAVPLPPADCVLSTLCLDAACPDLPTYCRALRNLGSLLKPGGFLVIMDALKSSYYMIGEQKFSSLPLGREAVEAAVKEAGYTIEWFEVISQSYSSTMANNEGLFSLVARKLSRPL
# Chain of Cytochrome P450 2C9 (Homo sapiens) (P11712 whole entry, looked up): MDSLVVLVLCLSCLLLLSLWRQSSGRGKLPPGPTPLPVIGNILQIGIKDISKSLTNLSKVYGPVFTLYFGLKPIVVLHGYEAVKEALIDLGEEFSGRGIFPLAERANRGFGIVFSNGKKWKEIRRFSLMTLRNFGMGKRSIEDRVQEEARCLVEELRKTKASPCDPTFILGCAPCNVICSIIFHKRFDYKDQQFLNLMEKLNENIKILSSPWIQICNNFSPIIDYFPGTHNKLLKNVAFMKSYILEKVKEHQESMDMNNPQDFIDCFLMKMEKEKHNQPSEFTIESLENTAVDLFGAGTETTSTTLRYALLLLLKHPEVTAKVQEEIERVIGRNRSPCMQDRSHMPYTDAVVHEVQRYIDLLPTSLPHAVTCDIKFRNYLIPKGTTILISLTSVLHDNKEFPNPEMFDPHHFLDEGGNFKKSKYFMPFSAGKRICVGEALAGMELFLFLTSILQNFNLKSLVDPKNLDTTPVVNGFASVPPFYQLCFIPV
# Chain of N-terminal Xaa-Pro-Lys N-methyltransferase 1 (Homo sapiens) (Q9BV86 whole entry, looked up): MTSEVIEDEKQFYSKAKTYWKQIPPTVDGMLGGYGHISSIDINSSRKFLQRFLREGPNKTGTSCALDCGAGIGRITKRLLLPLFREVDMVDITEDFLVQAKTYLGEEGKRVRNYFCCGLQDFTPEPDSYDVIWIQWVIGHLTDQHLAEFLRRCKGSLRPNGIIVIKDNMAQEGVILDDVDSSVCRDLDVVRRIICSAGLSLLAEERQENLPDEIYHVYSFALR
# Chain of Cytochrome P450 2D6 (Homo sapiens) (P10635 whole entry, looked up): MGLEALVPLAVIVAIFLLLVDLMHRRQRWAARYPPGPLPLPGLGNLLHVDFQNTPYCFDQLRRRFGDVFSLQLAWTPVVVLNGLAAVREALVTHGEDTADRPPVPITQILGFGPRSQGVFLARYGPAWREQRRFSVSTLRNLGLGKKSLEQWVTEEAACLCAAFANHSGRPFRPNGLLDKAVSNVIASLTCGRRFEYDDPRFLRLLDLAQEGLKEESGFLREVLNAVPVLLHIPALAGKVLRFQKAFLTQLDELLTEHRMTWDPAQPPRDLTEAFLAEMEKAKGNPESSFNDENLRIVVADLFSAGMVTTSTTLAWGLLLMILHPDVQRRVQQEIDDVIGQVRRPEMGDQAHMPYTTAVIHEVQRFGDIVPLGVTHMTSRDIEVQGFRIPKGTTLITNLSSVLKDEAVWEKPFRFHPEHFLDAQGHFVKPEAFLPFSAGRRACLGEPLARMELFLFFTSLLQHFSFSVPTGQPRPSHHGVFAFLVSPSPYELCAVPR
# Chain of Cytochrome P450 3A4 (Homo sapiens) (P08684 whole entry, looked up): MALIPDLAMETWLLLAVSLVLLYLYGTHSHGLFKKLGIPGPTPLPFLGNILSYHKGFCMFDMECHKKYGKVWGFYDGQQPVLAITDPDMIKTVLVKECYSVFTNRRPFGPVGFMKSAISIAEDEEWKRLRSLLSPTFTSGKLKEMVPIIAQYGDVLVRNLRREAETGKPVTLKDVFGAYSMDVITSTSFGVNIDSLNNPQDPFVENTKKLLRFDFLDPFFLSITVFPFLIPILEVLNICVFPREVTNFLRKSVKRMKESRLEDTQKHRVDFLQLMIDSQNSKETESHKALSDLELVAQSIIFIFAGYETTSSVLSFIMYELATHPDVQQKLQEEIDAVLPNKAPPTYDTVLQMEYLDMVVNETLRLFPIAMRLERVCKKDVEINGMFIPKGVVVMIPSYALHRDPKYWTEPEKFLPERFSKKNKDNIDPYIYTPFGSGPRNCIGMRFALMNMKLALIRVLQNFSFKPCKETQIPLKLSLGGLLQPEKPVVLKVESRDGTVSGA
compound,measurement,setting,value
CC(=O)OC/C=C(\C)C(CC1C(C)=C(OC(C)=O)C(=O)C2C(C)(C)C(O)CCC12C)OC(C)=O (configuration not stated),Potency,[1],inactive
same,Potency,[2],inactive
same,Potency,[3],inactive
same,activity,[4],-67.8%
same,"activity change, negative = inhibition",[5],-2.29% [at 29.8 µM]
same,activity,[6],-5.45%
same,activity,[7],-0.876%
C[C@@H]1O[C@@H](O[C@H]2[C@H](O)[C@@H](O[C@@H]3O[C@H](CO)[C@@H](O)[C@H](O[C@@H]4O[C@H](CO)[C@@H](O)[C@H](O)[C@H]4O)[C@H]3O)[C@H](O[C@H]3CC[C@@]4(C)C(=CC[C@@H]5C4CC[C@@]4(C)C5C[C@@H]5OC6(CC[C@@](C)(CO[C@@H]7O[C@H](CO)[C@@H](O)[C@H](O)[C@H]7O)O6)[C@@H](C)[C@@H]54)C3)O[C@@H]2CO)[C@H](O)[C@H](O)[C@H]1OC1OC(CO)C(O)C(O)C1O (some centres not stated),"activity change, negative = inhibition",[1],-2.87% [at 12.4 µM] (inactive)
same,outcome,[2],inactive [at 9.23 µM]
same,outcome,[3],inactive [at 9.23 µM]
COc1cc(/C=C/C(=O)OC[C@H]2O[C@@](CO)(O[C@H]3O[C@H](CO)[C@@H](O)[C@H](O)[C@H]3O)[C@@H](OC(=O)/C=C/c3ccc(O)c(OC)c3)[C@@H]2O)ccc1O,Potency,[1],inactive
same,Potency,[2],inactive
same,Potency,[3],inactive
same,activity,[4],-51%
same,"activity change, negative = inhibition",[5],-4.9% [at 19.1 µM]
same,activity,[6],-6.08%
same,activity,[7],-2.86%
CC1(C)CC[C@]2(C(=O)OC3OC(CO)C(O)C(O)C3O)CC[C@]3(C)C(=CCC4[C@@]5(C)CC[C@H](OC6OC(C(=O)O)C(O)C(OC7OC(CO)C(O)C(O)C7O)C6O)C(C)(C)C5CC[C@]43C)C2C1 (some centres not stated),Potency,[1],inactive
same,"activity change, negative = viability loss",[2],-3.97% [at 9.23 µM] (inactive)
same,"activity change, negative = cell killing",[3],-7.21% [at 9.23 µM] (inactive)
NCCCNc1ccc(Nc2nccc(Nc3cc(C4CC4)[nH]n3)n2)cc1,Potency,[1],inactive
same,Potency,[2],578 nM (active)
same,Potency,[3],515 nM (active)
same,activity,[4],-13.5%
same,Potency,[5],27100 nM (active)
same,activity,[6],-57.6%
same,activity,[7],-35.6%
C[C@@H]1C[C@@H](O)[C@@]23CO[C@@H](O)[C@@H]2CCC[C@@H]3[C@@]12C[C@@H](c1ccoc1)OC2=O,Potency,[1],inactive
same,Potency,[2],inactive
same,Potency,[3],inactive
COc1cc(C(=O)NC2CCN(C)CC2)ccc1Nc1ncc2c(n1)N(C1CCCC1)CC(F)(F)C(=O)N2C,Potency,[1],inactive
same,Potency,[2],20.5 nM (active)
same,Potency,[3],32.5 nM (active)
same,activity,[4],-24%
same,Potency,[5],27100 nM (active)
same,activity,[6],-23.8%
same,activity,[7],-20.9%
CC(=O)N[C@@H](Cc1c[nH]c2ccccc12)C(=O)N[C@@H](CCC(=O)O)C(=O)N[C@@H](Cc1cnc[nH]1)C(=O)N[C@@H](CC(=O)O)C(=O)Nc1ccc2c(C(F)(F)F)cc(=O)oc2c1 (Ac-WEHD-{AFC}),Potency,[1],inactive
same,Potency,[2],inactive
same,Potency,[3],inactive
COc1ccc(CN2C(=O)C(=O)c3cc(S(=O)(=O)N4CCC[C@H]4COc4cccnc4)ccc32)cc1,Potency,[1],inactive
same,Potency,[2],inactive
same,Potency,[3],inactive
CC(C)CCC1(O)C(=O)C(C)(C)C(O[C@@H]2O[C@H](CO)[C@@H](O)[C@H](O)[C@H]2O)C(C)(C)C1O (some centres not stated),Potency,[1],inactive
same,Potency,[2],inactive
same,Potency,[3],inactive
same,activity,[4],-56.9%
same,"activity change, negative = inhibition",[5],-2.97% [at 29.8 µM]
same,activity,[6],-3.79%
same,activity,[7],-2.04%
CC(C)C[C@H](CC(=O)NO)C(=O)N[C@@H](Cc1ccc2ccccc2c1)C(=O)N[C@@H](C)C(=O)NCCN,Potency,[1],inactive
same,Potency,[2],inactive
same,Potency,[3],inactive
C=CC[C@]12C[C@@H](OC)C(=O)C(OC)=C1O[C@@H](c1cc(OC)c3c(c1)OCO3)[C@@H]2C,Potency,[1],inactive
same,Potency,[2],inactive
same,Potency,[3],inactive
Cc1cc(N(C)C)ccc1-c1nc2ccc(-c3nc4ccc(N5CCN(C)CC5)cc4[nH]3)cc2[nH]1,Potency,[1],inactive
same,Potency,[2],578 nM (active)
same,Potency,[3],258 nM (active)
same,activity,[4],-4.96%
same,"activity change, negative = inhibition",[5],0%
same,activity,[6],-5.28%
same,activity,[7],-3.42%
O=C(N/N=C/c1ccc(O)c(O)c1)c1cc2ccccc2cc1O,Potency,[8],20500 nM (active)
C[C@H](NC(=O)CCc1nc2ccccc2c(=O)[nH]1)c1ccccc1,Potency,[8],inactive
CNC(=O)c1ccccc1Nc1cc(Nc2ccc(N3CCOCC3)cc2OC)ncc1C(F)(F)F,Potency,[9],4250 nM (active)
same,Potency,[10],inactive
same,Potency,[2],2900 nM (active)
same,Potency,[3],2900 nM (active)
C=C(C)C(=O)O[C@H]1C[C@@](C)(O)C(=O)CC(O)/C(C)=C\[C@H]2OC(=O)C(=C)[C@H]12 (some centres not stated),Potency,[2],4010 nM (active)
C=C(C(=O)O)[C@@H]1CC[C@@]2(C)CC[C@H](O)[C@@]2(C(C)=O)C1,Potency,[1],inactive
same,Potency,[3],16300 nM (active)
same,activity,[4],-66.3%
same,"activity change, negative = inhibition",[5],-6.04%
same,activity,[6],-3.52%
same,activity,[7],-3.81%
CN1CCN(C2CCC(n3cc(-c4ccc(Oc5ccccc5)cc4)c4c(N)ncnc43)CC2)CC1 (configuration not stated),Potency,[11],12000 nM (active)
same,Potency,[12],inactive
same,Potency,[9],inactive
same,Potency,[2],20.5 nM (active) and 74.2 nM (active)
same,Potency,[3],72.8 nM (active) and 74.2 nM (active)
same,activity,[4],-15.7%
same,"activity change, negative = inhibition",[5],0%
same,activity,[6],-13.2%
same,activity,[7],-72%
OC[C@@]1(O)CO[C@@H](OC[C@H]2O[C@@H](Oc3c[nH]c4ccccc34)[C@H](O)[C@@H](O)[C@@H]2O)[C@@H]1O,Potency,[1],inactive
same,Potency,[3],inactive
